Screening data as filed in PubChem.
Rows were chosen to be rich in hits. Some 3.8% of all compounds tested hit in one or more screens of this group.
A549 tox-1 = counter-screen for Nrf2 inhibitors: cytotoxicity in A549 cells; 0.16% of 390,000 active; A549 ARE-Fluc cells, CellTiter-Fluor viability, 18-24 h; AID 504648; Potency, µM (highest dose often 46 µM), without a hit: top-dose activity change, negative = cytotoxicity, usual class: inhibitors; note: % is set by controls: 0 for no effect and ±100 for the full control effect
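Cytotoxicity counterscreen: CellTiter-Fluor fluorescence was measured in A549 ARE_Fluc cells after 18-24 h of compound exposure in a concentration series. The subsequent BugLite luminescent read reports ARE-luciferase activity.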
Nrf2 block = inhibitors of Nrf2 signaling; A549 ARE-Fluc reporter, luciferase luminescence, 18-24 h; Potency, µM (highest dose often 46 µM), without a hit: at the highest dose activity change, negative = inhibition, usual class: inhibitors; 2.1% of 360,000 active; AID 504444; note: % is set by controls: 0 for no effect and ±100 for the full control effect; nearly all actives have a fitted effect of over 60% in size
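A549 ARE_Fluc cells (5000/well, 5% FBS OPTI-MEM) pre-incubated 2 h, then treated with compounds 18-24 h at 37C/5% CO2 in concentration-response. CellTiter-Fluor viability read first; BugLite luciferase luminescence after 15 min at room temperature gives Nrf2 activity.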
Nrf2 activator = Nrf2 pathway activation. Potency, µM (doses to about 46.1 µM), without a hit: top-dose activation, usual class: activators. 0.31% of 410,000 active. AID 624171. AREc32 ARE-luciferase reporter (MCF7-derived line), luminescence, 24 h; note: % of control where 0% means no effect; nearly all actives have a fitted effect of over 65% in size
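ARE activation measured as luciferase luminescence (Steady-Glo, 30 min RT) in AREc32_Fluc cells after 24 hr compound exposure at 37 deg C, 5% CO2; cells seeded overnight at 1000/well in OPTI-MEM, 5% FBS.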
mIDH1 inhibitor = human IDH1 R132H inhibition. O75874. IDH1-R132H enzyme, NADPH consumption, diaphorase/resazurin fluorescence. Potency, µM (titrated, usually from 76.6 µM), without a hit: at the top dose activity change, negative = inhibition, actives largely listed as inhibitors. 0.093% of 390,000 active. AID 602179; note: % is set by controls: 0 for no effect and ±100 for the full control effect; nearly all actives have a fitted effect of over 65% in size
Target sequence (O75874 whole entry R132H, stated change not applied): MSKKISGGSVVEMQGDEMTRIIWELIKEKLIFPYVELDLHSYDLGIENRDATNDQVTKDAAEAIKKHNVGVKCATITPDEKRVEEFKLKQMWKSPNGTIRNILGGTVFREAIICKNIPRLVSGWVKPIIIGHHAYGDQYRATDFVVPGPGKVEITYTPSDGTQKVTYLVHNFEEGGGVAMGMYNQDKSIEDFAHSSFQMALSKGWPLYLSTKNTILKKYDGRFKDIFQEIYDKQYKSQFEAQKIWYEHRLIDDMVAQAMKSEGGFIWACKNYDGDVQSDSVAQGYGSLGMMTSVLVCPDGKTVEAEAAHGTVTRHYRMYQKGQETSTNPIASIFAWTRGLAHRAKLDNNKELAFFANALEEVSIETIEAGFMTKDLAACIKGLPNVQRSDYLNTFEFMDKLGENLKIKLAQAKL
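IDH1-R132H (0.5 ug/mL) preincubated 30 min with compound, then NADPH (0.016 mM) and alpha-KG (2 mM) added; 80 min at RT, pH 7.5. Remaining NADPH coupled via diaphorase/resazurin to fluorescence (540/590 nm); concentration-response curves normalized to no-enzyme control.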
ELG1 repair inh = blocks ELG1-dependent DNA repair in HEK293T cells; HEK293T ELG1-luciferase reporter, luminescence, 16 h; DNA damage induced by 5-fluorouridine; Potency, µM (titrated, usually from 46.1 µM), for the others: at the top dose activity change, negative = inhibition, hits mostly inhibitors; 2.3% of 330,000 active; AID 504467; note: % is set by controls: 0 for no effect and ±100 for the full control effect; nearly all actives have a fitted effect of over 55% in size
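Quantitative HTS, concentration-response format. 2,000 cells/well co-treated with 5-fluorouridine and compound, 16 hr in 5% CO2 at 37 °C; ONE-Glo luminescence read after 30 min.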
FLuc counter 3 = blocks purified firefly luciferase in Nrf2 counterscreen; shares compounds with Nrf2 block; purified firefly luciferase, luminescence inhibition; Potency, µM (top dose mostly 57.5 µM), for the others: top-dose activity change, negative = inhibition, most hits filed as inhibitors; 4% of 1,400 active; AID 720522; note: % is set by controls: 0 for no effect and ±100 for the full control effect; nearly all actives have a fitted effect of over 65% in size
A549 tox-2 = toxic to A549 ARE-Fluc cells in Nrf2 counterscreen. shares compounds with Nrf2 block. AID 720523. Potency, µM (titrated, usually from 46.1 µM), without a hit: at the highest dose activity change, negative = cytotoxicity, most hits filed as inhibitors. 2% of 1,400 active. A549 ARE-Fluc cells, cytotoxicity counterscreen;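 note: cells exposed to compounds for 18 to 24 hours; % is set by controls: 0 for no effect and ±100 for the full control effect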
ARE-Fluc inh = Nrf2 inhibition confirmed, A549 ARE-luciferase. 74% of 1,400 active. Potency, µM (doses to about 46.1 µM), for inactives: at the highest dose activity change, negative = inhibition, actives largely listed as inhibitors. A549 ARE-firefly luciferase reporter, luminescence. shares compounds with Nrf2 block; note: % is set by controls: 0 for no effect and ±100 for the full control effect; nearly all actives have a fitted effect of over 65% in size
An asterisk follows results filed as active; ? = inconclusive; . = not tested or not shown; ! = not confirmed by another sample; [ ] = remark or other dose. Calls come from the whole dose curve; as a rule, active = well fitted curve in the direction sought with a large enough effect; inconclusive = small, poorly fitted or top-dose-only effect, or another doubt; inactive = no such curve, though single readings can be large; an effect the other way counts as inactive or inconclusive. Potency is the fitted concentration of half-maximal effect.

SMILES	A549 tox-1	Nrf2 block	Nrf2 activator	mIDH1 inhibitor	ELG1 repair inh	FLuc counter 3	A549 tox-2	ARE-Fluc inh
O=C(Nc1ccc(S(=O)(=O)N2CCCCC2)cc1)c1ccc(CN2CCOCC2)cc1	-4.0%	4.61µM*	-0.7%	6.5%	7.31µM*	-0.9%	1.6%	7.31µM*
O=C(N/N=C/c1ccc[nH]1)c1ccccc1OCc1ccc(F)cc1	1.4%	46.8%	0.9%	-4.1%	-2.1%	.	.	.
Cc1ccc(/C=C2/SC(=S)N(CCCC(=O)Nc3ccc(O)cc3)C2=O)cc1	?	9.2µM*	2.5%	0.5%	16.0%	?	?	13µM*
CCOC(=O)c1sc(NC(=O)c2cccc(S(=O)(=O)N3CCc4ccccc43)c2)c(C#N)c1C	?	5.8µM*	0.5%	-6.0%	?	-17.7%	?	2.91µM*
COc1ccc(CCN2C(=O)C3C4C=CC(C5CC45)C3C2=O)cc1OC (stereo not drawn)	-8.3%	-14.0%	-0.6%	5.7%	-2.2%	.	.	.
CCOC(=O)c1cc2c(=O)n3ccccc3nc2n(CCOC)c1=NC(=O)c1c(-c2c(F)cccc2Cl)noc1C	-19.9%	6.51µM*!	0.4%	0.2%	-6.5%	0.1%	-17.3%	?
Cc1cc(C(=O)NC2CCCc3c2cnn3-c2ccc(C(C)(C)C)cc2)n[nH]1 (stereo not drawn)	13.1%	4.61µM*	3.7%	-4.0%	?	?	-10.7%	16.4µM*
CC(=O)Nc1ccc(C)cc1-c1nc2ccccc2n(CC(=O)c2ccc(C)c(C)c2)c1=O	11.7%	17.0%	-0.5%	?	.	.	.	.
Cc1cc(/C=C2/SC(=S)N(c3ccc([N+](=O)[O-])cc3)C2=O)c(C)n1-c1cccnc1	?	6.51µM*	3.2%	10.4%	-10.8%	-17.6%	-23.3%	.
Cc1onc(-c2c(F)cccc2Cl)c1C(=O)Nc1nccs1	0.5%	-12.9%	-0.3%	-2.9%	?	.	.	.
COc1cc(NC(=O)c2cccs2)c(OC)cc1NC(=O)CCC(=O)Nc1ccc2ncccc2c1	-2.8%	5.8µM*	0.5%	-13.6%	14.6µM*	-13.0%	1.6%	-10.8%
C/C(=N\NC(=O)C1CCCC1)c1ccc(Cl)cc1	3.8%	?	-0.1%	-7.0%	?	.	.	.
CC/C(=N/NC(=O)c1ccc2c(c1)OCO2)c1ccccc1O	-22.1%	5.17µM*	0.0%	2.7%	.	10.7µM*	-8.5%	-15.5%
Cc1cc(C(=O)NNc2c(Cl)cccc2Cl)no1	-0.4%	0.0%	0.1%	0.2%	-1.1%	.	.	.
CC(C)(CO)NC(=O)C12CC3CC(CC(Br)(C3)C1)C2	-0.9%	0.8%	-0.4%	-1.5%	-9.5%	.	.	.
Cn1nccc1C(=O)Nc1cc(Cl)ccc1Cl	1.3%	2.91µM*	3.1%	8.0%	.	-14.9%	-1.0%	5.8µM*
Cc1cc(NC(=O)c2cc(Cl)ccc2Cl)ccc1-c1cc2ccccc2oc1=O	-4.5%	?	-0.5%	0.0%	.	-3.8%	2.8%	4.7%
c1ccc(C[n+]2cccc3c4ccccc4ccc32)cc1	?	?	-0.4%	11.8%	15.0%	-0.3%	-11.2%	.
CC(=O)c1cn(CC(=O)Nc2cccc(C)c2C)c2ccccc12	-4.6%	5.17µM*	3.1%	10.5%	-4.3%	2.7%	-3.8%	?
O=C(NCc1ccc(F)cc1)c1ccc(CS(=O)Cc2ccc(Cl)cc2)o1 (stereo not drawn)	7.0%	-17.6%	2.6%	-4.4%	.	.	.	.
CCc1nc(N)nc(N)c1-c1ccc(N(C)Cc2ccccc2)c([N+](=O)[O-])c1	-12.7%	1.3µM*	0.2%	4.6%	.	-2.1%	-14.8%	1.16µM*
Cc1ccc(Nc2nc(C)nc(N)c2S(=O)(=O)c2ccccc2)cc1	-0.9%	-7.4%	-0.9%	-14.6%	.	.	.	.
CC1Sc2ccc(S(=O)(=O)N3CCN(c4ccccc4)CC3)cc2NC1=O (stereo not drawn)	-5.3%	7.31µM*	0.7%	-9.4%	-1.7%	-0.9%	-4.8%	?
Cc1cc(C)cc(C(=O)NC(=S)Nc2ccc(-c3cc4ccccc4oc3=O)cc2)c1	0.9%	3.66µM*	-2.6%	2.1%	-3.5%	-6.8%	-18.6%	?
CCOC(=O)c1cc(-c2ccc(F)cc2)n(CCC(=O)NCc2ccc(C)cc2)c1C	-1.7%	.	7.9%	-10.4%	.	.	.	.
SMILES	A549 tox-1	Nrf2 block	Nrf2 activator	mIDH1 inhibitor	ELG1 repair inh	FLuc counter 3	A549 tox-2	ARE-Fluc inh
Cc1ccc(CNc2c(C)c(C)nc3nncn23)cc1	-7.4%	3.66µM*	4.3%	-8.9%	.	-1.1%	0.8%	4.11µM*
CCOC(=O)c1c(NC(=O)Nc2ccc(F)cc2)sc(C(=O)N(C)C)c1C	1.7%	-16.1%[9.27 µM]	-0.5%	20.6%	.	.	.	.
O=C(Nc1nc2ccccc2[nH]1)c1ccc(Cl)cc1	-15.6%	?	0.6%	1.8%	?	.	.	.
COc1ccc2c(c1OC)C(=O)N1c3ccccc3C(=O)N(Cc3ccco3)C21 (stereo not drawn)	-13.3%	0.3%	.	.	.	.	.	.
COc1ccc(COC(=O)C2=C(C)NC(=O)NC2c2cccc(Br)c2)cc1 (stereo not drawn)	-5.0%	?	5.9%	-7.9%	?	1.3%	-3.8%	?
CC(C)n1ncc2c(C(=O)Nc3cccc(C#N)c3)cc(C3CC3)nc21	?	?	0.2%	4.0%	?	.	.	.
C[n+]1ccccc1COc1ccc(C(C)(C)C)cc1	?	2.31µM*	0.0%	-3.6%	-12.4%	-9.2%	-10.6%	5.17µM*
COc1ccc(-c2cc3nc4c(c(N5CCC6(CC5)OCCO6)n3n2)CCC4)cc1	-3.2%	-11.4%	-0.4%	-11.0%	?	.	.	.
